Bioassay records: PubChem BioAssay, National Center for Advancing Translational Sciences (NCATS)
NIH3T3 tox – Cytotoxic Profiling in NIH 3T3 Cell Line of Diverse Libraries Using Quantitative High-Throughput Screening. hit rate 4.3% among 94,000. NIH 3T3 viability, CellTiter-Glo ATP luminescence, 48-72 h. Potency, µM (doses to about 96.7 µM), inactives show at the top dose activity change, negative = cytotoxicity, actives largely listed as inhibitors; also: % is scaled to controls: 0 for no effect and ±100 for the full control effect; nearly all actives have a fitted effect of over 55% in size
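Cells were seeded at 400 per well, treated with pin-transferred compound, and kept 48 or 72 hr at 37 °C before CellTiter-Glo addition and luminescence imaging of cellular ATP.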
hNpr1 antagonist – Natriuretic polypeptide receptor (hNpr1) antagonism - Primary qHTS. Potency, µM (doses to about 46.3 µM), inactives show at the highest dose activity change, negative = inhibition, hits mostly inhibitors. Atrial natriuretic peptide receptor 1 (Homo sapiens), P16066. hit rate 1.6% among 76,000. AID 1347048, 2019. HEK293 hNpr1 GloSensor cGMP, ANP-stimulated luminescence; calls by dose curve; also: % is scaled to controls: 0 for no effect and ±100 for the full control effect; nearly all actives have a fitted effect of over 60% in size
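HEK293 cells stably expressing human Npr1 and cGMP GloSensor pGS-40F, loaded 2 h with 2% GloSensor reagent, given compound 30 min at room temperature. Luminescence read before and 20 min after 0.1 nM hNppA.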
FLuc inh-1 – Firefly luciferase inhibition profiling of diverse chemical library using quantitative high-throughput screening. Potency, µM (titrated, usually from 115 µM), hits mostly inhibitors. Luciferin 4-monooxygenase (Photinus pyralis), P08659. AID 1347043, 2019. hit rate 2.5% among 76,000. purified P. pyralis luciferase, luminescence, biochemical; also: % is scaled to controls: 0 for no effect and ±100 for the full control effect; nearly all actives have a fitted effect of over 65% in size
Target sequence (P08659 whole entry, looked up): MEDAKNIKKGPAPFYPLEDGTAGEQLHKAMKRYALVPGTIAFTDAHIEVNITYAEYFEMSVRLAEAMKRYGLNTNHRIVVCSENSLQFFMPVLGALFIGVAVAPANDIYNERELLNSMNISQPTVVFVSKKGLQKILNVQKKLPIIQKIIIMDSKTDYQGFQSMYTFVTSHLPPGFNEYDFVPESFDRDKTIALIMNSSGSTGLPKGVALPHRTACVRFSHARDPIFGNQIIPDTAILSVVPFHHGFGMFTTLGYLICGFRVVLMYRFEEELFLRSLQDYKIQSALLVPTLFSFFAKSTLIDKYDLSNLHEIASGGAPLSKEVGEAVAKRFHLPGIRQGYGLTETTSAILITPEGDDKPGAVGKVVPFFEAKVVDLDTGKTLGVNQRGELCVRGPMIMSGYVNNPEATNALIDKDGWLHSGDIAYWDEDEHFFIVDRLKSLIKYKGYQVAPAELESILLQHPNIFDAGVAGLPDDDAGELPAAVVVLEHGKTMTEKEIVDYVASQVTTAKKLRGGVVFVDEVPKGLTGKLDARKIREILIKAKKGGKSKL
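Luminescence read by CCD imager after adding enzyme (10nM final) to wells holding compound, titrated in qHTS. Substrates 10uM each D-luciferin and ATP; buffer 50mM Tris acetate pH 7.5, 10mM Mg acetate, Tween-20, BSA.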
HEK293 tox – Cytotoxic Profiling in HEK 293 Cell Line of Diverse Libraries Using Quantitative High-Throughput Screening. HEK 293 viability, ATP luminescence (CellTiter-Glo), 48-72 h. Potency, µM (top dose mostly 115 µM), without a hit: at the top dose activity change, negative = cytotoxicity, hits mostly inhibitors. hit rate 6.6% among 94,000; also: % is scaled to controls: 0 for no effect and ±100 for the full control effect; nearly all actives have a fitted effect of over 60% in size
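Cells seeded first (HEK 293, 250 cells/well), then compound added by pintool. Incubation ran 48 or 72 hr at 37 degree Celsius. CellTiter-Glo was added and luminescence imaged after 10 min at room temperature.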
FLuc SDR -ATP – Firefly luciferase (FLuc-C-HiBiT) SDR gain of signal screen - without ATP; hit rate 7.8% among 1,300; Potency, µM (series often up to 32.7 µM), inactives show at the highest dose activation (signal gain), most hits filed as activators; Purified FLuc-C-HiBiT, Nano-Glo HiBiT luminescence, no ATP; shares compounds with FLuc inh-1; also: nearly all actives have a fitted effect of over 55% in size
FLuc SDR ATP – Firefly luciferase (FLuc-C-HiBiT) SDR gain of signal screen - plus ATP; shares compounds with FLuc inh-1; purified FLuc-C-HiBiT + ATP, HiBiT complementation luminescence; Potency, µM (series often up to 32.7 µM), for inactives: at the top dose activation (gain of signal), actives largely listed as activators; hit rate 8.7% among 1,300; AID 1963319, 2024;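 also: signal reports ligand binding via conformational change of the enzyme rather than luciferase catalysis; % of control where 0% means no effect; nearly all actives have a fitted effect of over 55% in size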
FLuc inh-2 – Firefly luciferase (FLuc-C-HiBiT) enzymatic inhibition screen - Functional assay; shares compounds with FLuc inh-1; hit rate 42% among 1,300; purified FLuc-C-HiBiT enzyme, luciferin luminescence; AID 1963320, 2024; Potency, µM (doses to about 32.7 µM), for inactives: at the highest dose activity change, negative = inhibition, actives largely listed as inhibitors; also: % is scaled to controls: 0 for no effect and ±100 for the full control effect; nearly all actives have a fitted effect of over 70% in size
Starred values were filed as active, the others as inactive; i = inactive; ? = inconclusive; . = not tested or not shown; [ ] = another dose, or the depositor's remark. Only some compounds are listed: those with a hit (about 11% of all), similar ones and a draw of the others. Unless noted, calls follow the shape of the dose curve; as a rule, active = well fitted curve in the direction sought with a large enough effect; inconclusive = small, poorly fitted or top-dose-only effect, or another doubt; inactive = no such curve, though single readings can be large; an effect the other way counts as inactive or inconclusive. Potency is read from the fitted curve at half-maximal effect.

SMILES	NIH3T3 tox	hNpr1 antagonist	FLuc inh-1	HEK293 tox	FLuc SDR -ATP	FLuc SDR ATP	FLuc inh-2
CC1CCN(CC2CCCCCN2C(=O)c2ccco2)CC1 (centres undefined)	-16%	.	.	-18%	.	.	.
O=S(=O)(c1cccs1)N1CCC(n2cnnc2-c2ccccc2)CC1	-6%	-1%	i	5%	.	.	.
COCCCn1c(=O)c(C(=O)NCCc2ccc(OC)cc2)nc2cccnc21	1%	.	.	-3%	.	.	.
COc1ccc(-c2cccc(COc3cnc4c(ccn4CC(=O)O)c3)c2)c(C)c1	?	-11%[70.6 µM]	i	?	9%	8%	-6%
Cc1nn(-c2ccccc2)c2c1C(C1CC1)N(C1CCN(Cc3ccc(F)cc3)CC1)C2=O (centres undefined)	-11%	.	.	2%	.	.	.
COCCNC(=O)[C@@H]1C[C@H](Oc2ccccc2)CN1S(=O)(=O)c1c(C)noc1C	-7%	0%	i	-15%	.	.	.
CCc1ccc2oc(-c3ccc(C)c(NC(=O)c4ccc(C#N)cc4F)c3)nc2c1	.	.	.	.	17%	13%	-15%
Cc1cc(Cl)ccc1-n1ncc2c(N3CCCCC3)ncnc21	.	.	.	.	31%	?	4.4µM*
Cc1oc(C(O)c2ccccc2F)nc1C(=O)Nc1ccc(N2CCOCC2)cc1 (centres undefined)	-25%[138 µM]	-2%[70.6 µM]	10µM*	?	?	?	16µM*
COc1ccc(Cl)cc1C(=O)NC1CCN(c2cc(C(F)(F)F)nc(C)n2)CC1	?	?	i	?	.	.	.
Cc1ccc(C2Cn3nnc(C(=O)N4CCC(C(=O)NCc5ccccn5)CC4)c3CO2)cc1 (centres undefined)	i	-4%	11µM*	-4%	11%	?	?
Cc1ccc2nc(-c3ccc(NC(=O)COc4ccc(Cl)c(C)c4)cc3)sc2c1	.	.	.	.	16%	10%	-11%
COc1cccc(Nc2cc3c(cn2)CN(Cc2cccnc2)CCN3)c1	?	-17%[70.6 µM]	5µM*	?	?	14%[49.3 µM]	?
COc1ccc(-c2nc(C)nc3c2CN(C(=O)Cc2cccc(Cl)c2)CC3)cc1	-17%	.	.	-24%	.	.	.
Cc1ccc2nc(C(=O)N3CCCC3c3cc(C(C)C)on3)cn2c1 (centres undefined)	-13%	0%	10µM*	-9%	27%	15%	?
COCCCNC(=O)CCN(CCC(C)C)C(=O)c1cc(C)oc1C	-7%	-3%	i	?	.	.	.
COc1ccc(-c2ccc3ncc(Nc4ccc5c(c4)OCO5)n3n2)cn1	?	-13%[70.6 µM]	i	?	.	.	.
Nc1c(C(=O)Nc2ccc(C(=O)O)cc2)sc2nc3c(cc12)CCCC3	.	.	.	.	11µM*	0.25µM*	0.18µM*
COc1ccc(-c2cc3c(=O)n(CCNC(=O)c4c(F)cccc4F)ccn3n2)cc1	-26%	-21%	4µM*	-28%	?	?	5µM*
COc1ccc(C)cc1NC(=O)CC1CCCN(c2cnn(C)c(=O)c2)C1 (centres undefined)	-21%	0%	i	-2%	.	.	.
O=C(CNC(=O)c1ccc(-c2cccc(C(F)(F)F)c2)cc1)NCc1cccc(Cl)c1	-12%	.	.	?	.	.	.
O=C1CC(c2ccccc2)N(C(=O)CNC(=O)Nc2ccc3c(c2)OCCO3)CCCCCN1 (centres undefined)	-2%	-2%	10µM*	-2%	15%	14%	?
O=C1NCc2ccccc2CC12CCCCN2Cc1ccc(Cl)s1 (centres undefined)	-21%	.	.	-23%	.	.	.
CC(C)n1cnnc1CN(C)c1nc(N)nc2nc[nH]c12	1%	2%	i	-7%	15%	8%	-3%
Cc1cc(-c2nc3ccccc3s2)ccc1NC(=O)c1cc(Cl)ccc1Cl	.	.	.	.	17%	8%	-5%
SMILES	NIH3T3 tox	hNpr1 antagonist	FLuc inh-1	HEK293 tox	FLuc SDR -ATP	FLuc SDR ATP	FLuc inh-2
Cc1ccc(C(=O)Nc2ccc3oc(-c4ccccc4C)nc3c2)cc1	.	.	.	.	14%	9%	-1%
CCOC(=O)[C@H]1[C@@H](O)C(=O)N(C(C)C)C12CCN(C(=O)c1cc3ccccc3s1)CC2	?	.	.	-16%	.	.	.
CCC[C@H](C)Oc1nc(N)c2[nH]c(=O)n(CCCCCN3CCCCC3)c2n1	.	.	.	.	13%	9%	-3%
CCCC(O)CN1CCC(=O)N(CC2CC2)Cc2cc(OC)ccc21 (centres undefined)	-24%	.	.	?	.	.	.
CN(C)c1cccc(C(=O)Nc2ncc(-c3cnn(C)c3)c3c2OCC3)c1	?	6%[70.6 µM]	?	-27%[172 µM]	.	.	.
O=C(NC1CCCCC1)N1Cc2[nH]cnc2C[C@H]1c1nc(-c2ccncc2)no1	-11%[174 µM]	1%[70.6 µM]	i	-1%[172 µM]	.	.	.
CCc1ccc(NC(=O)N2CCCC(c3noc(COc4ccccc4)n3)C2)cc1 (centres undefined)	?	?	1.4µM*	?	?	?	2.8µM*
CCOCC1(C)COc2ccc(C(=O)Nc3ccccc3)cc2N1 (centres undefined)	?	-4%[70.6 µM]	10µM*	?	22%[49.3 µM]	13%[49.3 µM]	?
O=C(Nc1ccc(F)c(Cl)c1)C1CCN(C(=O)c2ncn3c2COC(c2ccccc2)C3)CC1 (centres undefined)	i	?	1.8µM*	7%	13%	0.7µM*	0.99µM*
COCCCNC(=O)c1ccc2nnc(-c3ccc(F)cc3)n2c1	i	.	.	i	.	.	.
COc1ccc(CC(=O)Nc2ccc(-c3nc4ccccc4s3)c(C)c2)cc1OC	.	.	.	.	19%	14%	-13%
O=C(NCCc1ccccc1)C1CN(C2CCCC2)C(=O)N1 (centres undefined)	-7%[138 µM]	.	.	5%[172 µM]	.	.	.
O=C(NCCc1ccccc1)c1cc(-c2cc(Cl)cc(Cl)c2)c2nncn2n1	-5%	.	.	i	.	.	.
Clc1ccc(OCc2nc3ccccc3n2Cc2ccccc2)c(Cl)c1	.	.	.	.	15%	11%	?
